Reference: PMC7862700, “An all-to-all approach to the identification of sequence-specific readers for epigenetic DNA modifications on cytosine”

Key:
Assay in all cases: DAPPL (digital affinity profiling via proximity ligation, sequencing); 10 mM Tris-HCl pH 7.5, 50 mM NaCl, 1 mM DTT, 4% glycerol, room temperature, 30 min; GST-TFs on glutathione beads, 16-mer random dsDNA library, 0.1% formaldehyde crosslink after washing; high values mean tight binding
FLI1 = target: T1, FLI1 (Homo sapiens, UniProt Q01543 1-452); settings: protein: recombinant; tags: N-terminal GST; dsDNA, one strand shown
T1 sequence: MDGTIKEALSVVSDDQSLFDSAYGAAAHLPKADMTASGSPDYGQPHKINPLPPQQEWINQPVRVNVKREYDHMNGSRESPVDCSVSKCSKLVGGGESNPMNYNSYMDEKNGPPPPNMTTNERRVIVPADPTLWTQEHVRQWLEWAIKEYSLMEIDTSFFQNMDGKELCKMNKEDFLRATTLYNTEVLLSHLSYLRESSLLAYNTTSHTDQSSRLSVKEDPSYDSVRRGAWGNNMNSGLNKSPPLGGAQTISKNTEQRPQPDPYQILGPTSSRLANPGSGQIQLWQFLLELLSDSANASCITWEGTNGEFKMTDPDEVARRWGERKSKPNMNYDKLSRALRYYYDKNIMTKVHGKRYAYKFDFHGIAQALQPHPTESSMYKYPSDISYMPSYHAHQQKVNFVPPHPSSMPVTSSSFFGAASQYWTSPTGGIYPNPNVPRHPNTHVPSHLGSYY
Summary of the method: (§1)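 Binding signal is defined as a hexamer's read frequency for one factor over its frequency for the tag-only sample. To obtain reads, GST-fused human transcription factors were expressed in yeast, captured on glutathione beads, barcoded with DNA and pooled with that sample. Pools met 200 nmole of a 16-mer random double-stranded DNA library in Tris/NaCl/DTT/glycerol buffer for 30 min at room temperature before washing, 0.1% formaldehyde crosslinking, proximity ligation (BsaI/T4 ligase, 1 h, 37 °C), PCR and Illumina NextSeq500 sequencing.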

ELK1 = target: T2, ELK1 (Homo sapiens, UniProt P19419 1-428); settings: protein: recombinant; tags: N-terminal GST; dsDNA, one strand shown
T2 sequence: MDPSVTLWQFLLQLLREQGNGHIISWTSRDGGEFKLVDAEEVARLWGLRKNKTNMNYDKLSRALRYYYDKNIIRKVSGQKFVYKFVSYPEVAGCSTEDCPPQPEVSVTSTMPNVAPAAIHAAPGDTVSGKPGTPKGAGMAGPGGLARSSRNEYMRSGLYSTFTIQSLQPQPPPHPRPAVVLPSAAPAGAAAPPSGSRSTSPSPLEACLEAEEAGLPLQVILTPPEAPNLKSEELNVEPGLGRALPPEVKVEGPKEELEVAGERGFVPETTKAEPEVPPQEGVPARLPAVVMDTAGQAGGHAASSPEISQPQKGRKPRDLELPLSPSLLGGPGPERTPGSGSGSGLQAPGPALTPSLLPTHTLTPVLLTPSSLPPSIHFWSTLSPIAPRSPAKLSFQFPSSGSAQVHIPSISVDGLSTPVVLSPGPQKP
Summary of the method: as §1

GABPA = target: T3, GABPA (Homo sapiens, UniProt Q06546 1-454); settings: protein: recombinant; tags: N-terminal GST; dsDNA, one strand shown
T3 sequence: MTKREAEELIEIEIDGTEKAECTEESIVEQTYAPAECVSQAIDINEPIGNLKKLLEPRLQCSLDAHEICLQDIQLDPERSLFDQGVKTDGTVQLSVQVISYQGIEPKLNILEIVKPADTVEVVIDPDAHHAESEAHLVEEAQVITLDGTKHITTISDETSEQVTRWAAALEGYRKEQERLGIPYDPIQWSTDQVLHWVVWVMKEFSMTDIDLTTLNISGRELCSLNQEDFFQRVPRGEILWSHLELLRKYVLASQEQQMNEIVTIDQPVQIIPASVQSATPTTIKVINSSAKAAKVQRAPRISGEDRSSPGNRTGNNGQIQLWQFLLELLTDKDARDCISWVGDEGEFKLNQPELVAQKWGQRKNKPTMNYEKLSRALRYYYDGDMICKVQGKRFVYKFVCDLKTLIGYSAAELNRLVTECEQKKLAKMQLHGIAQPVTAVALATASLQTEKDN
Summary of the method: as §1

ERG = target: T4, ERG (Homo sapiens, UniProt P11308 1-479); settings: protein: recombinant; tags: N-terminal GST; dsDNA, one strand shown
T4 sequence: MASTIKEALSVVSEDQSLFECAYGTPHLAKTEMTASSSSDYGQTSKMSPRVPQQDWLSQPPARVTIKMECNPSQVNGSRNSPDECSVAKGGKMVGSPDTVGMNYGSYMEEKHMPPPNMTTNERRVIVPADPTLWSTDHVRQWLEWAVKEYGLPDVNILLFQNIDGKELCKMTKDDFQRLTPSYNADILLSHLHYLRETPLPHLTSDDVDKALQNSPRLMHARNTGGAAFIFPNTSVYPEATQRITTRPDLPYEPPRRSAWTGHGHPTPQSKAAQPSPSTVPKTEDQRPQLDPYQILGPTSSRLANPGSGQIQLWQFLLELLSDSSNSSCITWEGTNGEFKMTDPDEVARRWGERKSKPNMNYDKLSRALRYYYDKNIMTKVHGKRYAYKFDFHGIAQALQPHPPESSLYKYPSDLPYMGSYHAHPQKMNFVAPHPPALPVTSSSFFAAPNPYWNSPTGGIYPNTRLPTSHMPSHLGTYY
Summary of the method: as §1

ELF1 = ELF1 (Homo sapiens, UniProt P32519 1-619); settings: protein: recombinant; tags: N-terminal GST; dsDNA, one strand shown
Summary of the method: as §1

EHF = target: T5, EHF (Homo sapiens, UniProt Q9NZC4 1-300); settings: protein: recombinant; tags: N-terminal GST; dsDNA, one strand shown
T5 sequence: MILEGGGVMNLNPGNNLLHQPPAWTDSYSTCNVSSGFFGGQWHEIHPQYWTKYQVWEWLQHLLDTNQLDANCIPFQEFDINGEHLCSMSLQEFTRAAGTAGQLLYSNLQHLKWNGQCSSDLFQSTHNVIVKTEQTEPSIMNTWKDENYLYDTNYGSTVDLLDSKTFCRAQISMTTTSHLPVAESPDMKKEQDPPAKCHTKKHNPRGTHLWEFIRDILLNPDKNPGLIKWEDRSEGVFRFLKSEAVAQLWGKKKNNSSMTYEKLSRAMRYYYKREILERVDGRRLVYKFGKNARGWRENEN
Summary of the method: as §1

SPI1 = SPI1 (Homo sapiens, UniProt P17947 1-270); settings: protein: recombinant; tags: N-terminal GST; dsDNA, one strand shown
Summary of the method: as §1

SPIB = SPIB (Homo sapiens, UniProt Q01892 1-262); settings: protein: recombinant; tags: N-terminal GST; dsDNA, one strand shown
Summary of the method: as §1

ELK3 = target: T6, ELK3 (Homo sapiens, UniProt P41970 1-407); settings: protein: recombinant; tags: N-terminal GST; dsDNA, one strand shown
T6 sequence: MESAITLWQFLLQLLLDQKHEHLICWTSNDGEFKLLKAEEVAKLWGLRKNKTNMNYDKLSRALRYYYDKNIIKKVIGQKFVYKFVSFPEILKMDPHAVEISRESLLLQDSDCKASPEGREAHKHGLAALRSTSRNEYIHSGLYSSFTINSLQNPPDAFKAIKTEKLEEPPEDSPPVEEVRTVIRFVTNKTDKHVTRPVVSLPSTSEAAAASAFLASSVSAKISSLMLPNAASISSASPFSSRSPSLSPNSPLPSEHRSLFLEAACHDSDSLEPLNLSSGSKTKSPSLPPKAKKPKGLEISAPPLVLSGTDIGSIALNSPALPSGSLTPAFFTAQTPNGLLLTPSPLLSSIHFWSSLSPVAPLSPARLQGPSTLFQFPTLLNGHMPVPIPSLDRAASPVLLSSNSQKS
Summary of the method: as §1

ETV5 = ETV5 (Homo sapiens, UniProt P41161 1-510); settings: protein: recombinant; tags: N-terminal GST; dsDNA, one strand shown
Summary of the method: as §1

HSF1 = HSF1 (Homo sapiens, UniProt Q00613 1-529); settings: protein: recombinant; tags: N-terminal GST; chain copies: 3; dsDNA, one strand shown
Summary of the method: as §1

SPIC = target: T7, SPIC (Homo sapiens, UniProt Q8N5J4 1-248); settings: protein: recombinant; tags: N-terminal GST; dsDNA, one strand shown
T7 sequence: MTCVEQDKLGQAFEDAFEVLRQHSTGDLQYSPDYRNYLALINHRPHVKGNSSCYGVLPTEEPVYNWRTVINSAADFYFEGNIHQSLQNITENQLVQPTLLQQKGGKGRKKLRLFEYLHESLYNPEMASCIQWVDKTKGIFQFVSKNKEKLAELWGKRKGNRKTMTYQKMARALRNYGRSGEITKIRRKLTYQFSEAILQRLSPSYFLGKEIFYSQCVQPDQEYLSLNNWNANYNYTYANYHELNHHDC
Summary of the method: as §1

ELF4 = ELF4 (Homo sapiens, UniProt Q99607 1-663); settings: protein: recombinant; tags: N-terminal GST; dsDNA, one strand shown
Summary of the method: as §1

ELK4 = target: T8, ELK4 (Homo sapiens, UniProt P28324-2 1-405); settings: protein: recombinant; tags: N-terminal GST; dsDNA, one strand shown
T8 sequence: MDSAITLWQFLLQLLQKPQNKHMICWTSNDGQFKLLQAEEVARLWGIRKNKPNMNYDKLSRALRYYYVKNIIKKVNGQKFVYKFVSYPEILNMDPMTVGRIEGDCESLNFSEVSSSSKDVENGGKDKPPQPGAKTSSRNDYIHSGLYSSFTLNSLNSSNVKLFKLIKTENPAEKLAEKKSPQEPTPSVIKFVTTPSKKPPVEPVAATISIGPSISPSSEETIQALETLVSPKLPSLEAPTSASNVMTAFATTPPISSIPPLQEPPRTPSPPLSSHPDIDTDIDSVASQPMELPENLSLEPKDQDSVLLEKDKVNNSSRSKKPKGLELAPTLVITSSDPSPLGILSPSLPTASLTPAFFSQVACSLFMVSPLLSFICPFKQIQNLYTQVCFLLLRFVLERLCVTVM
Summary of the method: as §1

ETV2 = target: T9, ETV2 (Homo sapiens, UniProt O00321 1-342); settings: protein: recombinant; tags: N-terminal GST; dsDNA, one strand shown
T9 sequence: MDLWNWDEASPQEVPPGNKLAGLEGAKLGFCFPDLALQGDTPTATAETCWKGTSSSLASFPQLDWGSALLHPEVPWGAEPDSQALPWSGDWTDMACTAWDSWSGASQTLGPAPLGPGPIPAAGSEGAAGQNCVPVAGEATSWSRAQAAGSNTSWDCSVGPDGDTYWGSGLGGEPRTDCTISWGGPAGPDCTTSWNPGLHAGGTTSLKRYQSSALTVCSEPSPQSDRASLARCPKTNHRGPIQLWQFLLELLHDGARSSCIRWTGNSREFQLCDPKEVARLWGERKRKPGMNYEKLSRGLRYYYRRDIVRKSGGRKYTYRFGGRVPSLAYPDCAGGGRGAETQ
Summary of the method: as §1

CRX = CRX (Homo sapiens, UniProt O43186 1-299); settings: protein: recombinant; tags: N-terminal GST; dsDNA, one strand shown
Summary of the method: as §1

ETV1 = ETV1 (Homo sapiens, UniProt P50549 1-477); settings: protein: recombinant; tags: N-terminal GST; dsDNA, one strand shown
Summary of the method: as §1

Chain of SPIB (Q01892 whole entry): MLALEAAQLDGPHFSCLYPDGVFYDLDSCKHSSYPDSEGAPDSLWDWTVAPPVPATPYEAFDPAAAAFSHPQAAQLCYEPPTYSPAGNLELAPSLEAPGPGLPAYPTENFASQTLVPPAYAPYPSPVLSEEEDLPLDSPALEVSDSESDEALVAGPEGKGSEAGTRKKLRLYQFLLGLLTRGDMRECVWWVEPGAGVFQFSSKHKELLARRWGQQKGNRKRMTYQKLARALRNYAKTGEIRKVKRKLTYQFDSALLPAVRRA
Chain of ETV5 (P41161 whole entry): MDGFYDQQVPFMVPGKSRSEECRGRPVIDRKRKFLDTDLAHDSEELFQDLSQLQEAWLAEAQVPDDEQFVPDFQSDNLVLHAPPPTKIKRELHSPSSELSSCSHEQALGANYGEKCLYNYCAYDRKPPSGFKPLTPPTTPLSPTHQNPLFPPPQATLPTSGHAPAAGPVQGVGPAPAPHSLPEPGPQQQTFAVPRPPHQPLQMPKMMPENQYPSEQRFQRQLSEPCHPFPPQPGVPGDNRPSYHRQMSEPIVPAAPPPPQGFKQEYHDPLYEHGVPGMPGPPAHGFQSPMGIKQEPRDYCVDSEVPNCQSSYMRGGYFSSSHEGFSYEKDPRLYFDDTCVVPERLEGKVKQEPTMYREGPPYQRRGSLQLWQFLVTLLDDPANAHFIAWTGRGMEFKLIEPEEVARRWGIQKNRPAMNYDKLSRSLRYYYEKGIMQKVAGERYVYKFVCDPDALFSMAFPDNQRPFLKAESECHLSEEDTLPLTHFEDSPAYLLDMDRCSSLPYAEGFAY
Chain of CRX (O43186 whole entry): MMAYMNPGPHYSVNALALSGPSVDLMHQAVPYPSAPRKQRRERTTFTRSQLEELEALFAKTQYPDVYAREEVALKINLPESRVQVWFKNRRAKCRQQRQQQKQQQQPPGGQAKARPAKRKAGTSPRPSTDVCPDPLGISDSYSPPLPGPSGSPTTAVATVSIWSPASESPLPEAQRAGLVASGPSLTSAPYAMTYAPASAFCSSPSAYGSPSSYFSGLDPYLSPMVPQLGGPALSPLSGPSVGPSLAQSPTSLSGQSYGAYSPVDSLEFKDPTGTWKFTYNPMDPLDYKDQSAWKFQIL
Chain of HSF1 (Q00613 whole entry): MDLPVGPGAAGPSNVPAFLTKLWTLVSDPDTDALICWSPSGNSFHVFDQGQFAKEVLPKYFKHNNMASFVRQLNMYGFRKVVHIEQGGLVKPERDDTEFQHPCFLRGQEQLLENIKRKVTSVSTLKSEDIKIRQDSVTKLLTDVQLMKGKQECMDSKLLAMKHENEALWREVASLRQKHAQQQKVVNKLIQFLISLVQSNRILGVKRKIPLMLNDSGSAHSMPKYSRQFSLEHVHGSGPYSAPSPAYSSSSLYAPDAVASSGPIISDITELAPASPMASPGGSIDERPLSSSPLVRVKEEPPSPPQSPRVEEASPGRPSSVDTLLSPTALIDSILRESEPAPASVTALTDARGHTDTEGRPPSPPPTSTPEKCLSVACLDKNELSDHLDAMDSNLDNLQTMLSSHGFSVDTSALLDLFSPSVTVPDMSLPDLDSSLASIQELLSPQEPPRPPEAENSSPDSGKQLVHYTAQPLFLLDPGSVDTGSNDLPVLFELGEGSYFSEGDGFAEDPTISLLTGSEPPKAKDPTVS
Chain of ETV1 (P50549 whole entry): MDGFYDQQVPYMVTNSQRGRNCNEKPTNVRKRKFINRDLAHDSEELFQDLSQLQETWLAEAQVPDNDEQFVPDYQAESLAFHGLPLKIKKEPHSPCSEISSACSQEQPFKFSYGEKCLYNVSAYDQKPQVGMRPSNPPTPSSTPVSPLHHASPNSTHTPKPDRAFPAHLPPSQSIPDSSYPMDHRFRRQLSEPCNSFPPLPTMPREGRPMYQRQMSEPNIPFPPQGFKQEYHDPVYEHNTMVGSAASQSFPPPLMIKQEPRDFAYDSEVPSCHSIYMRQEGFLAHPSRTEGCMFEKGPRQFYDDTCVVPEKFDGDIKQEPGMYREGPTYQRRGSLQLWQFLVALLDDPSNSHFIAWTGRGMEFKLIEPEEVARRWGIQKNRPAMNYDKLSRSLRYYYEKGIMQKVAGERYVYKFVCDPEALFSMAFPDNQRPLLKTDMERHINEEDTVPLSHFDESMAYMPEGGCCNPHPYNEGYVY
Chain of ELF4 (Q99607 whole entry): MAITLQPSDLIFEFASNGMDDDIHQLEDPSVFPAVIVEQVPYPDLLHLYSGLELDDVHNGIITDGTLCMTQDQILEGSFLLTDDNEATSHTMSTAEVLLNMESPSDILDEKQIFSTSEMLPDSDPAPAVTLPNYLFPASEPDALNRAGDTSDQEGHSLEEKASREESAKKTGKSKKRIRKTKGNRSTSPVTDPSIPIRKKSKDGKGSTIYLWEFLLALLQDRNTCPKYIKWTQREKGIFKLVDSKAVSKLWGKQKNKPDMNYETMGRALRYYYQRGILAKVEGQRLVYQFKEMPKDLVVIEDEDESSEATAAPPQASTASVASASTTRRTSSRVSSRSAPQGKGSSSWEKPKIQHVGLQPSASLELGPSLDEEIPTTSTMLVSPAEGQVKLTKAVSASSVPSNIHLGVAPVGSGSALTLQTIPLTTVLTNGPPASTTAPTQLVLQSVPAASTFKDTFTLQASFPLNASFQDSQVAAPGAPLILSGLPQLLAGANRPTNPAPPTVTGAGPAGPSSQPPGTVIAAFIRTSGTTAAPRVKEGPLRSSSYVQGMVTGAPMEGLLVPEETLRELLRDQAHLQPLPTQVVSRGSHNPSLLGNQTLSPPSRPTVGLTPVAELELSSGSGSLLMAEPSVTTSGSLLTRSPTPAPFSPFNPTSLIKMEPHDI
Chain of ELF1 (P32519 whole entry): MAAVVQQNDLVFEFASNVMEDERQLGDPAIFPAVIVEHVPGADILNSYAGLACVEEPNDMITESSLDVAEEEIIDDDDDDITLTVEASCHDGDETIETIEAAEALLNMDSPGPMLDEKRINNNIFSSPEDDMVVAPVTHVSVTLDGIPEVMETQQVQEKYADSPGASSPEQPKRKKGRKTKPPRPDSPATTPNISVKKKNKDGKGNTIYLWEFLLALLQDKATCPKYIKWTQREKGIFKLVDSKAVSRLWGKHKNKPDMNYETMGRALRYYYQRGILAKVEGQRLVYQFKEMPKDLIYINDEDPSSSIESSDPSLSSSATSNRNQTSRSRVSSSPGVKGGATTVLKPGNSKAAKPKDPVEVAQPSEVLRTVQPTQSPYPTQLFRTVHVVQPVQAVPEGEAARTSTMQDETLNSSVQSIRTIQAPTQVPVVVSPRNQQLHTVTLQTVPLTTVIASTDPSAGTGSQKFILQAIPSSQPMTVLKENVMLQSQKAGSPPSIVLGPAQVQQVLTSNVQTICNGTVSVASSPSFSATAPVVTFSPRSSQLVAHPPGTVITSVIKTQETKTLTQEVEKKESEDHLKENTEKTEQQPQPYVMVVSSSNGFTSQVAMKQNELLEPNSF

Sequence: TTGAAC
- binding signal (FLI1): 1.13 fold enrichment (6-mer frequency, TF over GST control)
- binding signal (ELK1): 1.1 fold enrichment (6-mer frequency, TF over GST control)
- binding signal (GABPA): 1.08 fold enrichment (6-mer frequency, TF over GST control)
- binding signal (ERG): 1.01 fold enrichment (6-mer frequency, TF over GST control)
- binding signal (ELF1): 1.15 fold enrichment (6-mer frequency, TF over GST control)
- binding signal (EHF): 1.11 fold enrichment (6-mer frequency, TF over GST control)
- binding signal (SPI1): 1.04 fold enrichment (6-mer frequency, TF over GST control)
- binding signal (SPIB): 1.12 fold enrichment (6-mer frequency, TF over GST control)
- binding signal (ELK3): 1.12 fold enrichment (6-mer frequency, TF over GST control)
- binding signal (ETV5): 1.05 fold enrichment (6-mer frequency, TF over GST control)
- binding signal (HSF1): 1.02 fold enrichment (6-mer frequency, TF over GST control)
- binding signal (SPIC): 1.06 fold enrichment (6-mer frequency, TF over GST control)
- binding signal (ELF4): 1.12 fold enrichment (6-mer frequency, TF over GST control)
- binding signal (ELK4): 1.32 fold enrichment (6-mer frequency, TF over GST control)
- binding signal (ETV2): 1.27 fold enrichment (6-mer frequency, TF over GST control)
- binding signal (CRX): 1.03 fold enrichment (6-mer frequency, TF over GST control)
- binding signal (ETV1): 1.08 fold enrichment (6-mer frequency, TF over GST control)
